# According to PubChem BioAssay:
# Records with an inconclusive call do not appear. The source made the active and inactive calls. Rule as the data show it, unless noted: active = inhibition above about 80%; inactive = the rest.
# How the values were obtained:
# [1] = growth inhibition of DIPG glioma cells, dose response, cell-based, SU-DIPG-XVII, MIPE5.0, CellTiter-Glo, qHTS (AID 1347060; cut-off not given, nearly all actives have AC50 up to about 26 µM;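 as to AC50: cells exposed to compound for 48 hours before viability readout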); conditions: SU-DIPG-XVII viability, CellTiter-Glo ATP luminescence
# [2] = growth inhibition of DIPG glioma cells, dose response, cell-based, SU-DIPG-XIII, MIPE5.0, CellTiter-Glo, qHTS (AID 1347064; cut-off not given, nearly all actives have AC50 up to about 23 µM;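 as to AC50: cells exposed to compound for 48 hours before the viability read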); conditions: SU-DIPG-XIII viability, CellTiter-Glo ATP luminescence
# [3] = viability loss in pontine glioma line – cell-based, SU-DIPG-XXV, MIPE5.0, CellTiter-Glo, qHTS, dose response (AID 1347065; cut-off not given, nearly all actives have AC50 up to about 26 µM;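 also: cells exposed to compound for 48 hours before ATP readout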); conditions: CellTiter-Glo ATP luminescence
# [4] = JHH-DIPG-1 glioma cell viability, MIPE5.0 library, CellTiter-Glo luminescence, qHTS (AID 1347067; cut-off not given, nearly all actives have AC50 up to about 26 µM;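 also: cells exposed to compound for 48 hours before readout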); conditions: JHH-DIPG-1 glioma viability, CellTiter-Glo ATP luminescence
# [5] = SU-DIPG-XXV glioma cell viability, MIPE5.0 library, qHTS (AID 1347068; cut-off not given, nearly all actives have IC50 up to about 30 µM;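 as to IC50: cells exposed to compound for 48 hours before viability readout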)
# [6] = sensitizers of A549 cells to miR-34 induction, primary screen, imaging, A549 dox-inducible miR-34, nuclei and caspase counts (AID 1347080;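 active = compounds whose cell count with miR-34 switched on is under 0.7 times the count with it off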); conditions: A549 miR-34 inducible, Hoechst nuclei count, 48 h
# [7] = survival rescue of mitochondrial mutant cells in low glucose, primary screen, MELAS cybrids, Rieske KO mouse fibroblasts, CellTiter-Glo (AID 1508586;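 active = mean z-score across replicates of 1.96 or higher in either the MELAS or the Rieske mutant cell line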;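 also: z relative to plate mean and SD of compound and empty wells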)
# [8] = LFS_MB_P medulloblastoma growth inhibition, cell-based, chromothripsis tumors, cisplatin or BGB combos (AID 1671449); conditions: LFS_MB_P medulloblastoma cells;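 also: cells exposed for 96 hours; 0% = vehicle DMSO and 100% = killing by high DMSO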
# [9] = HDN33 neuroblastoma growth inhibition, cell-based, chromothripsis tumors, cisplatin or BGB combos (AID 1671450); conditions: HDN33 neuroblastoma cells, stronger effect = higher value;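 also: cells exposed to compound for four days; 0% = vehicle DMSO and 100% = cell killing by high DMSO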
# [10] = ICB984 medulloblastoma cell growth inhibition, synergistic combos for chromothripsis tumors, cisplatin or BGB combos (AID 1671451; call rule not given here;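 also: cells exposed for 96 hours before readout; 0% = vehicle DMSO and 100% = killing by high DMSO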); conditions: ICB984 medulloblastoma cells, drug combinations, stronger effect = higher value
# [11] = LFS_MB_1R medulloblastoma cell growth inhibition, synergistic combos for chromothripsis tumors, cisplatin or BGB combos (AID 1671452); conditions: LFS_MB_1R medulloblastoma cells, stronger effect = higher value;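 also: cells exposed for 96 hours before readout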
# [12] = HTB85 osteosarcoma cell growth inhibition, synergistic combos for chromothripsis tumors, BGB or cisplatin IC20 combos (AID 1671453); conditions: HTB85 osteosarcoma cells, drug combinations, stronger effect = higher value;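 also: cells exposed for 96 hours before readout; 0% = vehicle DMSO and 100% = high DMSO killing control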
# [13] = CRL2098 osteosarcoma cell growth inhibition, synergistic combos for chromothripsis tumors, BGB or cisplatin IC20 combos (AID 1671454); conditions: CRL2098 osteosarcoma cells, drug combinations, stronger effect = higher value;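 also: cells exposed for 96 h before readout; 0% = vehicle DMSO and 100% = killing by high DMSO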
# [14] = HD-MB03 medulloblastoma cell growth inhibition, synergistic combos for chromothripsis tumors, BGB or cisplatin IC20 combos (AID 1671455; in the data active = inhibition above about 83%;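 also: 0% = vehicle DMSO and 100% = high DMSO as cytotoxic control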); conditions: HD-MB03 medulloblastoma cells, stronger effect = higher value
# [15] = UWB1.289 ovarian carcinoma cell growth inhibition, synergistic combos for chromothripsis tumors, BGB or cisplatin combos (AID 1671456); conditions: UWB1.289 ovarian carcinoma cells, stronger effect = higher value;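 also: cells exposed to compound for four days; 0% = vehicle DMSO and 100% = killing by high DMSO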
# [16] = MDA-MB-436 breast carcinoma cell growth inhibition, synergistic combos for chromothripsis tumors, BGB or cisplatin combos (AID 1671458; call rule not given here;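 also: cells exposed for 96 hours; 0% = vehicle DMSO and 100% = killing by high DMSO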); conditions: MDA-MB-436 breast carcinoma growth inhibition, drug combinations, stronger effect = higher value
# [17] = growth inhibition of BT084 medulloblastoma cells, cell-based, ICGC_MB145, cisplatin and BGB IC40 combos (AID 1671461); conditions: drug combinations, stronger effect = higher value;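 also: cells exposed to drugs for 96 hours; 0% = vehicle DMSO and 100% = high DMSO full killing control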
# [18] = growth inhibition of RCMB18 medulloblastoma cells, cell-based, cisplatin and BGB IC40 combos (AID 1671462); conditions: stronger effect = higher value;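 also: cells exposed to compound for four days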
# [19] = growth inhibition of CRL1545 osteosarcoma cells, cell-based, cisplatin and BGB IC20 combos (AID 1671464); conditions: stronger effect = higher value;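 also: cells exposed to compound for 96 hours before readout; 0% = vehicle DMSO and 100% = high DMSO killing control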
# [20] = measured here: combination with BGB IC40, at 0.05 µM
# [21] = measured here: with BGB IC20 combination, at 0.5 µM
# [22] = measured here: with cisplatin IC20 combination, at 0.5 µM
# [23] = measured here: combination with cisplatin, at 0.5 µM
structure (smiles),measurement,setting,value
COc1ccc(S(=O)(=O)N(CCO)c2ccccc2CN(C)C/C=C/c2ccc(Cl)cc2)cc1,AC50,[1],18.6 µM (active)
same,AC50,[2],7.42 µM (active)
same,AC50,[3],16.6 µM (active)
same,AC50,[4],10.5 µM (active)
same,IC50,[5],18.6 µM (active)
C=CC(=O)Nc1cccc(Nc2nc(Nc3ccc(OCCOC)cc3)ncc2F)c1,AC50,[1],2.35 µM (active)
same,AC50,[2],1.66 µM (active)
same,AC50,[3],2.09 µM (active)
same,AC50,[4],3.72 µM (active)
same,IC50,[5],3.32 µM (active)
same,fold change,"[6]; stronger effect = lower value, cell number ratio, induced over uninduced",0.943 (inactive)
same,fold change,[6]; measured here: relative caspase fold change +Dox/-Dox,0.349
same,cell count,"[6]; measured here: total cells with miR-34 induction, stronger effect = lower value",1800
same,cell count,[6]; measured here: total cells without miR-34 induction,1910
same,z-score,"[7]; MELAS cybrid survival, CellTiter-Glo 48 h, stronger effect = higher value",2.91 (active)
same,z-score,"[7]; Rieske KO mouse fibroblast survival, CellTiter-Glo 72 h",-0.365
C=C1[C@H](CO)[C@@H](O)C[C@@H]1n1cnc2c(=O)[nH]c(N)nc21,outcome,[1],inactive
same,outcome,[2],inactive
same,outcome,[3],inactive
same,outcome,[4],inactive
same,outcome,[5],inactive
same,inhibition,"[8]; at 0.5 µM, stronger effect = higher value",-21.8% (inactive)
same,inhibition,"[8]; measured here: combination with BGB IC20, at 0.005 µM",5.29%
same,inhibition,"[8]; measured here: combination with BGB IC40, at 0.005 µM",73.1%
same,inhibition,[8]; [20],2.38%
same,inhibition,"[8]; measured here: combination with cisplatin, at 0.5 µM, stronger effect = higher value",-17.3%
same,inhibition,"[8]; measured here: combination with cisplatin, at 5 µM, stronger effect = higher value",-13.1%
same,inhibition,"[9]; BGB combo, at 5 µM",-36.2%
same,inhibition,[9]; at 0.5 µM,-7.93% (inactive)
same,inhibition,"[9]; cisplatin combo, at 5 µM",-16.1%
same,inhibition,[9]; [21],-13.1%
same,inhibition,[9]; [22],-0.869%
same,inhibition,"[9]; single agent, at 5 µM",-23.6%
same,inhibition,"[10]; BGB IC20 combo, at 0.005 µM",-16%
same,inhibition,"[10]; BGB IC40 combo, at 0.005 µM",-1.32%
same,inhibition,"[10]; BGB IC40 combo, at 0.05 µM",-29.5%
same,inhibition,[10]; at 0.5 µM,-11.2% (inactive)
same,inhibition,"[10]; cisplatin combo, at 0.05 µM",-36.2%
same,inhibition,"[10]; cisplatin combo, at 0.5 µM",-7.79%
same,inhibition,"[10]; cisplatin combo, at 5 µM",-2.87%
same,inhibition,"[10]; measured here: 5 uM single agent, at 5 µM",-12.5%
same,inhibition,[11]; at 0.5 µM,-2.98% (inactive)
same,inhibition,[11]; [20],-6.72%
same,inhibition,[11]; [23],-9.39%
same,inhibition,"[11]; measured here: combination with cisplatin, at 5 µM",13.9%
same,inhibition,[12]; at 0.5 µM,-14.3% (inactive)
same,inhibition,"[12]; measured here: with BGB IC20, at 0.5 µM",-14.3%
same,inhibition,"[12]; measured here: with BGB IC20, at 5 µM",-13%
same,inhibition,"[12]; measured here: with cisplatin IC20, at 0.5 µM",-20.6%
same,inhibition,"[12]; measured here: with cisplatin IC20, at 5 µM",-13.2%
same,inhibition,"[12]; single agent, at 5 µM",-13%
same,inhibition,[13]; at 0.5 µM,-23% (inactive)
same,inhibition,"[13]; measured here: combination with BGB at IC20, at 0.5 µM",-65.5%
same,inhibition,"[13]; measured here: combination with cisplatin at IC20, at 0.5 µM",-29.3%
same,inhibition,[14]; at 0.5 µM,0.83% (inactive)
same,inhibition,"[14]; measured here: combo with BGB at IC20, at 0.5 µM",-0.76%
same,inhibition,"[14]; measured here: combo with cisplatin at IC20, at 0.5 µM",-1.27%
same,inhibition,[15]; at 0.5 µM,-8.13% (inactive)
same,inhibition,"[15]; measured here: inhibition with BGB combination, at 0.05 µM",1.38%
same,inhibition,"[15]; measured here: inhibition with cisplatin combination, at 0.05 µM",-3.75%
same,inhibition,[16]; at 0.5 µM,-0.47% (inactive)
same,inhibition,"[16]; measured here: BGB combination, at 0.5 µM",-0.92%
same,inhibition,"[16]; measured here: BGB combination, at 5 µM",-0.668%
same,inhibition,"[16]; measured here: cisplatin combination, at 0.5 µM",0.06%
same,inhibition,"[16]; measured here: cisplatin combination, at 5 µM",-10.2%
same,inhibition,[17]; at 0.5 µM,4.2% (inactive)
same,inhibition,"[17]; cisplatin combination, at 0.5 µM",2.02%
same,inhibition,"[17]; cisplatin combination, at 5 µM",-20%
same,inhibition,"[17]; measured here: BGB IC40 combination 0.05 uM, at 0.05 µM",-15.2%
same,inhibition,"[17]; single agent, at 5 µM",6.8%
same,inhibition,[18]; at 0.5 µM,-7.97% (inactive)
same,inhibition,"[18]; cisplatin combo, at 5 µM",3.9%
same,inhibition,"[18]; measured here: BGB IC40 combination, at 0.05 µM",-6.21%
same,inhibition,[18]; [23],-17.4%
same,inhibition,"[18]; single agent, at 5 µM",-2.06%
same,inhibition,[19]; at 0.5 µM,-6.46% (inactive)
same,inhibition,[19]; [21],-39.9%
same,inhibition,[19]; [22],8.8%
same,inhibition,"[19]; single agent, at 0.05 µM",4.9%
same,inhibition,"[19]; single agent, at 5 µM",-41.7%
